Laboratory results as given in ChEMBL document CHEMBL5308541, “MAIP: An Open-Source Tool to Enrich High-Throughput Screening Output and Identify Novel, Druglike Molecules with Antimalarial Activity” (ACS Med Chem Lett, 2023).
Hit rate of the full screen: of about 4,800 compounds, about 410 (8.5%) showed an effect of 50% or more. The sample as a whole holds a higher share of strong results than the screen did.

The molecules below were run on Plasmodium falciparum (assay: Confirmatory screen in NF54 pLDH assay, in single point, at 2uM, 72h). Conditions: timepoint 72 hour.
Format: functional, Erythrocyte
`Fc1ccc(N2CC[C@H](CN3CCC(c4c[nH]c5ccccc45)(c4c[nH]c5ccccc45)CC3)C2)cc1` was tested, and the “% Inhibition” value was 102%.
With `CN1C2CCC1CC(OC(=O)C1CCC(C(=O)OC3CC4CCC(C3)N4C)(c3ccccc3)c3ccccc31)C2` (stereo unspecified) the “% Inhibition” value was 63%.
`CN1CCC(N(C)c2ccccc2CNC[C@@H](O)c2cccc(Cl)c2)CC1` was tested, and the “% Inhibition” value was 17%.
`O[C@@H](CNCc1ccc2c(c1)CCO2)c1ccc(F)c(F)c1` was tested, and the “% Inhibition” value was 74%.
`CC(C)(C)c1ccc(CNC[C@H](O)c2ccc(F)cc2F)cc1` was tested, and the “% Inhibition” value was 91%.
With `CN1CCN(c2ccc(C(F)(F)F)cc2NCc2cnc[nH]2)CC1` the “% Inhibition” value was 92%.
`COc1ccc(CCNCc2ccc3[nH]cnc3c2)c(Cl)c1` was tested, and the “% Inhibition” value was 48%.
In the case of `CCN(C(C)=O)c1nc(CN2CC=C(c3c[nH]c4cc(F)ccc34)CC2)cs1`, the “% Inhibition” value is reported as 20%.
With `CN(C)CC12CNCC1CN(c1ccnc3cc(Cl)ccc13)C2` (stereo unspecified) the “% Inhibition” value was 97%.
For `Oc1ccc(C2=CCN(Cc3cccc4[nH]ccc34)CC2)cc1`, the “% Inhibition” value was 38%.
In the case of `CCCOc1cncc(-c2ccc3c(c2)CNCC3)c1`, the “% Inhibition” value is reported as 8%.
